# Measurements from the supplement of paper PMC10338343.
# ± gives the standard deviation. The full ranking holds about 6,200 sequences; the median of “pre-steady-state target cleavage rate” is about 0.29, and the highest 2% start at about 2. Shown is part of a subset that was picked to be rich in the highest values.
# Tested on: MIWI (PIWIL1) piRISC loaded with piRNA #1 (30 nt)
# Assay: pre-steady-state target cleavage rate (min^-1); MIWI and MILI are mouse PIWI proteins and EfPiwi is from a freshwater sponge; tags in brackets are library labels; higher = faster piRNA-guided slicing of the target
# Settings: guide: piRNA #1 5'p-UGAGGUAGUAGGUUGUAUAGUAUCCAGAGG; auxiliary factor: 500 nM mouse GTSF1
# Summary of the method: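 Sequencing of uncleaved targets, normalised to depth and to weakly complementary targets, was the readout of this Cleave-'n-Seq assay. A transcribed, DNA-blocked target RNA library (0.1 nM) was mixed with 1 nM active affinity-purified piRISC carrying one synthetic guide, with or without 500 nM GTSF1 partner protein, in HEPES–potassium acetate buffer at 33 °C for 0–8 or 0–960 min. Three trials were pooled, k3 was capped at 0.0001 min^-1, and a burst-and-steady-state fit gave the pre-steady-state cleavage rate.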
row,Sequence,pre-steady-state target cleavage rate
1,GGAGACCUAUCUUUACAACCUACUACCACA,0.129 ± 0.03
2,GGAGUGAUACUAUACAACCUACUACCUCA,1.77 ± 0.11
3,GGAGUGGAGACUAUACAACCUACUACCUCA,1.65 ± 0.099
4,CCUCUGGAUACUAUACAACCUACUACCUCCA,2.27 ± 0.14
5,GGAGUCGGAUACUAUACAACCUACUACCUCA,1.45 ± 0.091
6,GCUCAGGAUACUAAACAACCUACUACCUCA,1.95 ± 0.12
7,GGAGAGGAUACUAUACACCCUACUACCUCA,1.4 ± 0.068
8,GGUCUGCAUACUAUUCAACCUACUACCUCA,1.65 ± 0.12
9,CCUCUGGAUACUAUACAACCUCCUACCUCA,1.32 ± 0.068
10,GGAGAAGAUACUAUACAACCUACUACCUCA,2.04 ± 0.11
11,GCUCUUGAUACUAUACAACCUACUACCUCA,2.03 ± 0.11
12,GCUCUCGAUACUAUACAACCUACAACCUCA,1.01 ± 0.078
13,GGACUGGAUACUAUACAACCUACGUACCUCA,0.656 ± 0.089
14,GGACUGGAUACUAUACCACCUACUACCUCA,1.17 ± 0.082
15,CCUCUGGUUACUUUACAACCUACUACCUCA,2.24 ± 0.16
16,GGAGUGGUUACUAUAGAACCUACUACCUCA,1.24 ± 0.08
17,GCUCUGGAUACUAUACAACCUACUACCUCCA,2.15 ± 0.14
18,GGUGACGAUACUAUACAACCUACUACCUCA,1.82 ± 0.098
19,GGAGACGAUACUAUACAACCUACUACCUCCA,2.06 ± 0.12
20,GGAGAGGAUACUAUACAACCUUCUAGCUCA,0.0222 ± 0.0082
21,GGUCUUGGAUACUAUACAACCUACUACCUCA,1.87 ± 0.11
22,GGGCUGGAUACUAUACAACCUACUACCUCA,1.9 ± 0.12
23,GGAGACCAUACUAUACAACCUACUACCUCU [g2:g23:cont:t1U],1.7 ± 0.11

row,Sequence,pre-steady-state target cleavage rate
1,GGUCUGCGAUACUAUACAACCUACUACCUCA,1.79 ± 0.071
2,GCUCAGGAUACUAUACAACCUACAACCUCA,0.866 ± 0.076
3,GCUCGUGGAUACUAUACAACCUACUACCUCA,1.85 ± 0.095
4,CCUCUCGAUACUAUUCAACCUACUACCUCA,2.27 ± 0.15
5,GCUCUGGAUACUAUACAACCUAAUACCUCA,1.55 ± 0.12
6,GGUCUGGAUACUAUAGAACCUACUACCACA,0.0228 ± 0.0058
7,GGUCAGCAUACUAUACAACCUACUACCUCA,1.81 ± 0.096
8,CCUACUGGAUACUAUACAACCUACUACCUCA,2.04 ± 0.11
9,GCUCUGGAUACUAUACAAGCUACUAGCUCA,0.745 ± 0.073
10,GCUCUCGAUACUUUACAACCUACUACCUCA,1.69 ± 0.11
11,GCUCUGGAUACUAUAUAACCUACUACCUCA,1.79 ± 0.1
12,GCUCUGGAUACUAUACAACCUACUACCUCA [g2:g29:cont:t1A],1.89 ± 0.1
13,CCUCUCGAUUCUAUACAACCUACUACCUCA,2.25 ± 0.15
14,GGAGACCUAUGUAUACCACCUACUACCUCA,0.0149 ± 0.0026
15,GGAGACCUUACUAUACAACCUACCACCUCA,0.847 ± 0.06
16,GGUGUGGUUACUAUACAACCUACUACCUCA,1.54 ± 0.097
17,GGUCUGGAUACUAUCCAACCUACUACCUCA,1.96 ± 0.14
18,GGAGACGAUACGUAUACAACCUACUACCUCA,1.4 ± 0.13
19,GGAGACGAUACUAUACAACCUAGAUCCUCA,0.113 ± 0.015
20,GGACUGGAUUCUAUACAACCUACUAGCUCA,0.118 ± 0.022
21,CCUCUGGAAACUAUUCAACCUACUACCUCA,2.02 ± 0.13
22,GCCUCUGGAUACUAUACAACCUACUACCUCA,1.89 ± 0.12
23,GGUCUGCAUUCUAUACAACCUACUACCUCA,1.51 ± 0.11

row,Sequence,pre-steady-state target cleavage rate
1,GGAGACCUUACUAUACAACCUACUACCCCA,0.956 ± 0.086
2,GCUCUCCAUACUAUACAACCUACUACCUCA,2.13 ± 0.13
3,GGAGACCUUACUAUACAAGCUAGUACCUCA,0.471 ± 0.033
4,GGAGACCAUACUUACAACCUACUACCUCA,0.269 ± 0.028
5,GCACUGGAUACUAUACAACCUACUACCUCA,1.81 ± 0.093
6,GCUCUGGAUACUAUACAACCUAUUACCUCA,1.88 ± 0.13
7,GGAGACGAUACUUUACAACCUACUAGCUCA,0.142 ± 0.027
8,GGAGACCUUAGUAUACAACCUACAACCUCA,0.0975 ± 0.018
9,GGAGACCAUACUAAUACAACCUACUACCUCA,0.978 ± 0.08
10,GCUCUGGUUACUAUACAACCUACUACCUCA,2.1 ± 0.12
11,CCUCUGGAUACUAUAGAACCUACUACCUCA,0.664 ± 0.06
12,CCUCUGGAUACUAAACUACCUACUACCUCA,1.24 ± 0.098
13,GCUCUGGUUUCUAUACAACCUACUACCUCA,2 ± 0.12
14,GCUUCUGGAUACUAUACAACCUACUACCUCA,1.94 ± 0.091
15,GCUCUGGAUACUAUACAACCUACCUACCUCA,1.63 ± 0.091
16,CCUCUGGAUACUAUUCAACCUACUACCACA,2.19 ± 0.18
17,GGACUGGAUACUAUACUACCUACAACCUCA,0.39 ± 0.057
18,GGUCUGGAUACUAUACUUCCUACUACCUCA,0.248 ± 0.029
19,CCUCUGGAUACUAUACAACCACUACCUCA,0.033 ± 0.0096
20,GCUCUGGAUACUAUACAACCUACUACUCA,1.64 ± 0.14
21,GCUCUGGUUACUAUACAACCUACAACCUCA,1.33 ± 0.079
22,GCUCUCGAUAGUAUACAACCUACUACCUCA,1.95 ± 0.13
23,GCUCUGGAUACCUAUACAACCUACUACCUCA,1.06 ± 0.08

row,Sequence,pre-steady-state target cleavage rate
1,GGAGACCAUACUAUACAUCCUAGUACCUCA,0.343 ± 0.029
2,GGACUGGAUACUAUACAAGGUACUACCUCA,0.331 ± 0.036
3,GCUCUCGAUACUAAACAACCUACUACCUCA,1.81 ± 0.12
4,GCAUCUGGAUACUAUACAACCUACUACCUCA,1.82 ± 0.087
5,GGACUUGAUACUAUACAACCUACUACCUCA,1.73 ± 0.12
6,GGUCUCGAUACUAAACAACCUACUACCUCA,1.68 ± 0.12
7,CCUCUGCAUACUAUACAACCUACAACCUCA,1.7 ± 0.12
8,GGUCAGGAUACAAUACAACCUACUACCUCA,1.69 ± 0.1
9,GGUCUGGAUAGUAUACAACCUACUACCUGA,0.248 ± 0.041
10,GGUCUGCAUACUAUACAACCUACUACCACA,0.7 ± 0.07
11,GGUCUGGAUAGUAUACAUCCUACUACCUCA,0.741 ± 0.083
12,CUCUGGAUACUAUACAACCUACUACCUCA,2.17 ± 0.14
13,GGAGACGAUACAAUACAACCUACUACCUCA,1.29 ± 0.097
14,GGAGGGGAUACUAUACAACCUACUACCUCA,1.51 ± 0.069
15,GGUCUGGAUAUUAUACAACCUACUACCUCA,1.98 ± 0.12
16,GCUCUGGAUACUAUACUAACCUACUACCUCA,0.00667 ± 0.0041
17,GGUCUGGAUACUAUGCAACCUACUACCUCA,1.73 ± 0.12
18,CCUCUAGGAUACUAUACAACCUACUACCUCA,2.12 ± 0.12
19,CCUCAGGAUACUAUACAACCUACUACCUCA,1.98 ± 0.12
20,GGUCUGGAAACUAUACAACCAACUACCUCA,0.138 ± 0.015
